High-throughput results deposited in PubChem BioAssay by ICCB-Longwood Screening Facility, Harvard Medical School.
PV pol inh = inhibitors of poliovirus RNA polymerase binding and polymerization; 150,000 tested, 0.66% active; AID 588519; poliovirus polymerase elongation, fluorescence polarization; active compounds read low; % elongation, % (compound at 16.7 µg/mL); P03300; in the data active means % elongation below about 90%
MbtI inh = inhibitors of Mycobacterium tuberculosis siderophore enzyme MbtI; P9WFX0; inhibition, % (concentration not given with the values); purified MbtI enzyme, fluorescence intensity read-out; 100,000 tested, 0.89% active; in the data active means inhibition mostly above about 56%, no sharp cut-off; inactive means mostly below about 77%
Mtb MenB inh = Mtb MenB enzyme inhibition; inhibition, % (test concentration not listed); 100,000 tested, 0.43% active; P9WNP5; MenB enzyme assay, absorbance read-out; in the data active means inhibition above about 21%, passing the limit was not always enough
Target sequence (P9WNP5 whole entry, looked up): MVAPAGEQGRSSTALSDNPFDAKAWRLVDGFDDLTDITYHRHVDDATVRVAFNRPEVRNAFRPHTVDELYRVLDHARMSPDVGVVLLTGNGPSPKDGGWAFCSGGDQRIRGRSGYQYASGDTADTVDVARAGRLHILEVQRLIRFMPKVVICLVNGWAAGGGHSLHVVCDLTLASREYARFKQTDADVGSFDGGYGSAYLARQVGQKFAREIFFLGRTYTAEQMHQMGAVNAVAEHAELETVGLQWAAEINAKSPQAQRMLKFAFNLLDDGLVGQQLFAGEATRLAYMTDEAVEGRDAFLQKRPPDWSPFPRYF
* hit, by the source's call; · = no result shown; ! = not confirmed by another sample. A selection: hits, their analogues and other compounds. The true share with any hit is near 1.4%.

SMILES	PV pol inh	MbtI inh	Mtb MenB inh
COc1ccc(CNCc2ccc(OC)c(C)c2)cc1	·	-10.7	·
COC(=O)C1=C(C)NC2=C(C(=O)c3ccccc32)C1c1ccc(O)c(OC)c1 (configuration not stated)	100.0	-10.6	-17.4
O=C(Cn1c(C(=O)NCc2ccco2)cc2sccc21)c1ccccc1	104.0	11.6	23.5*
Clc1ccccc1/C=N/c1c(-c2ccco2)nc2ccccn12	101.0	-2.9	-43.4
CC1=NN(c2nc3ccccc3[nH]2)C(=O)C1Cc1ccccc1 (configuration not stated)	107.0	75.7*	-74.1
N#CCn1c(C[S+]=C=N)nc2ccccc2c1=O	100.0	84.3*	-39.6
CCCCN(CC)CCCNC(=O)Nc1sc2nc3n(c(=O)c2c1C)CCC(C)CC3 (configuration not stated)	109.0	·	·
CCOc1ccc(/C=N/O)cc1	104.0	9.6	26.3*
O=C1/C(=C/c2ccc3nccnc3c2)Cc2ccccc21	103.0	10.4	-19.1
COc1ccc2c(c1)-c1c(ssc1=Nc1ccc(S(N)(=O)=O)cc1)C(C)(C)N2	103.0	0.7	-39.3
CNC(=O)c1c(C)nc(SCC(=O)OCC(=O)Nc2ccc(C)c(C)c2)c(C#N)c1-c1ccco1	103.0	2.3	-33.3
CC(C)Oc1ccc(CNC(=O)c2cnc3sc(N4CCCCCC4)nn3c2=O)cc1	108.0	·	·
Cc1ccc(OCc2nnc(NC(=O)c3ncoc3-c3cccc(Cl)c3)s2)cc1	105.0	-3.7	-62.7
CN1C(=O)C(=Cc2cn(CC(=O)O)c3ccccc23)C(=O)N(C)C1=S	103.0	75.2*	-42.8
CCN(CC)c1ccc(NC(C)=O)c(C)c1	102.0	-6.0	-12.7
O=C(O)CC1(CC(=O)Nc2cccc3nonc23)CCCCC1	99.0	-9.8	-27.3
COc1cc2c(cc1OC)C(c1cc(Br)ccc1O)N(C)CC2 (configuration not stated)	99.0	1.5	-10.3
CC1CCCCC1NC(=O)NC(=O)CSc1nc(N)cc(N)n1 (configuration not stated)	100.0	10.1	-0.1
O=C(Sc1ccc(C(F)(F)F)cn1)c1csc(C2COc3ccccc3O2)n1 (configuration not stated)	102.0	70.7*	-12.3
CC(C)Cn1cc(NC(=O)NCC2CCCO2)c2ccccc2c1=O (configuration not stated)	96.0	127.8	-0.8
Cc1nc2ccccc2n1CC(=O)OC(C)C(=O)NC1CCCC(C)C1C (configuration not stated)	99.0	-6.4	-11.5
CC(=O)N1CCN(C(=S)c2ccc(-c3cccc(Cl)c3Cl)o2)CC1	102.0	96.3*	-24.0
Nc1ccc(N2CCOCC2)c2nonc12	85.0*	18.0	-139.9
COC(=O)COc1ccc2cccc(-n3cnnn3)c2c1	101.0	89.6	38.8*
Cc1ccc(SCC2CNC(c3ccc(N(C)C)cc3)O2)cc1 (configuration not stated)	103.0	5.2	·
SMILES	PV pol inh	MbtI inh	Mtb MenB inh
COc1ccc2[nH]c3c(=O)n(CCCC(=O)N4CCCC4)c(=S)[nH]c3c2c1	100.0	70.0	-46.3
CCCCCCCCCCCCCCCCCCc1ccc(C(=O)/C=C/C(=O)O)cc1	98.0	8.8	-4.5
Cc1cccc2c1NC(=O)C21OCCO1	104.0	7.0	15.1
O=C(Nc1ccccc1)C1CCC1	104.0	-5.2	·
NS(=O)(=O)c1ccc(N2CCOCC2)c(C(=O)O)c1	102.0	-0.2	-23.9
CCN(CC)S(=O)(=O)c1cccc(C2=N/C(=C\c3c(C)nn(-c4ccccc4)c3N3CCCC3)C(=O)O2)c1	166.0	-2.1	-10.5
CN(C)/C=C1/N=C(c2ccccc2)OC1=O	100.0	10.8	3.7
COc1ccc(NC(=O)Cn2cc(C#N)c3ccccc32)cc1	99.0	-10.8	-0.7
Cc1ccc2o/c(=N\O)c(C(N)=O)cc2c1	100.0	100.3*	-11.7
CCOC(=O)c1sc(S(C)=O)c2c1CCCC2=O (configuration not stated)	98.0	63.3*	18.9
CC(C(O)c1ccccc1)N(C)S(=O)(=O)c1ccc(Cl)cc1 (configuration not stated)	102.0	-9.4	·
COC(=O)C1=C(C)N(c2ccc(C(C)C)cc2)C(=O)C1	103.0	·	-0.3
Cc1sc2nc(CCl)[nH]c(=O)c2c1-c1ccccc1	89.0*	81.5*	·
CCn1cc(SCC(=O)N2N=C(c3cccs3)CC2c2ccc(F)cc2)c2ccccc21 (configuration not stated)	104.0	-11.3	-31.7
O=C(N/N=C1\C/C(=N\NC(=O)c2ccncc2)c2ccccc21)c1ccncc1	87.0*	-34.5	-205.7
CN(C)CCC(=O)c1ccccc1	103.0	21.5	·
CC(C)NC(=S)N/N=C/c1cccc(O)c1	104.0	16.1	-7.2
COCCn1nnnc1C(c1ccncc1)N1CCCC1 (configuration not stated)	94.0	4.0	-24.8
O=c1[nH]c2ccccc2nc1NC(=S)Nc1ccccc1	110.0	·	-113.3
N#Cc1c(-c2cccs2)cc(-c2ccc(C(=O)O)cc2)nc1SCc1cccs1	78.0*	·	4.0
COc1cc2c(cc1OC)CC(C(=O)O)NC2 (configuration not stated)	103.0	-2.5	32.3*
NS(=O)(=O)c1cccc(S(N)(=O)=O)c1	102.0	-22.9	16.0
CC(NC(=O)CN1C2CCC1CC(=O)NC2)c1ccccc1 (configuration not stated)	100.0	-0.4	28.6*
CCCCSc1ncnc2c1c(-c1ccccc1)cn2-c1cccc(F)c1	100.0	·	·
COC1OC(CO)C(O)CC1O (configuration not stated)	99.0	-2.5	7.5
SMILES	PV pol inh	MbtI inh	Mtb MenB inh
CC(=O)N1CCN(CCN=CC2=C(O)CC(c3ccccc3)CC2=O)CC1 (configuration not stated)	98.0	4.2	2.3
O=C(c1ccc(F)cc1)N1CCc2ccccc2C1	85.0*	·	-16.0
COC(=O)c1c(NC(=O)CCCOc2cccc(C)c2)sc2c1C(C(=O)OC)CC2 (configuration not stated)	81.0*	·	·
CCC(=O)n1c(=O)n(C(=O)CC)c2ccccc21	107.0	0.3	-26.1
O=C(c1cnoc1)c1ccccc1O	83.0*	19.7	4.6
Cc1ccc(C2=NNC(c3cccc(C)n3)S2)cc1 (configuration not stated)	103.0	84.8	-66.5
CCOC(=O)c1cnc2c(ccc3ccccc32)c1NCCOC(=O)c1cccnc1	102.0	95.1	-11.6
CC(C)P(=O)(c1cccc(C(=O)O)c1)C(C)C	102.0	·	23.4*
Cc1cc(NC(=O)Nc2cn(C)c(=O)c3ccccc23)no1	91.0	-20.1	2.7
CCN(CC)CC(=O)N1CCCC1=O	100.0	-0.3	42.6*
COc1ccc(CCN2C(=O)C=CC2=O)cc1	102.0	93.0*	·
Cc1ccc(Nc2nc(Nc3ccc(C)cc3)nc(Sc3ncn[nH]3)n2)cc1	103.0	·	-10.8
CCCNc1ncccc1C(N)=O	101.0	88.7	34.8*
CC(=O)N(C(C)=O)N1C(=O)c2cccc3c(N4CCOCC4)ccc(c23)C1=O	67.0	-6.0	-66.4
O=c1c2c(-c3cccs3)csc2[nH]c(=S)n1-c1ccccc1	83.0*!	99.3*!	-42.7
CCOC(=O)N1CCN(CC2CCCCC2)CC1	100.0	-24.4	-5.7
O=C(O)C1(c2ccccc2)CCC(Nc2ccccc2)C1 (configuration not stated)	69.0*	·	-4.6
O=c1oc2c(O)c(O)cc3c(=O)oc4c(O)c(O)cc1c4c23	83.0*	25.8	-4.7
COc1cc(/C=C2\CCc3ccccc3C2=O)ccc1OCCC(C)C	103.0	8.8	-58.5
Oc1c(C(c2ccncc2)N2CCCC2)ccc2cccnc12 (configuration not stated)	106.0	43.1	-16.2
CCSCC1COC(c2cn(CC)c3ccccc23)=N1 (configuration not stated)	102.0	-70.2	-42.3
Cc1cccc(C(=O)N2CCOCC2)c1	102.0	·	-1.5
S=C(NCCc1ccccc1)c1ccccc1	103.0	-10.0	-8.7
O=S(=O)(c1cccc(CSc2nc3ccccc3s2)c1)N1CCOCC1	108.0	-6.9	-21.0
